The results in this text go back to PubChem BioAssay.

Structures are written as SMILES.

Assay [1] has as its system Human papillomavirus type 1a protein E7 (residues 44-93). As to the kind of experiment: HPV1a E7 fragment binders on microarrays, primary screen, biochemical, small-molecule microarray, residues 44-93, 635 nm fluorescence (AID 1108).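 Further: E7 fragment applied at 1 µg/mL in TBST for 1 h at 4 C; score combines spot fluorescence with its signal to noise ratio.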 The conditions noted are these: small-molecule microarray binding, fluorescence 635 nm; higher = more signal.
Assay [2] can be described thus: modulators of HCV replicon luciferase signal, primary screen, HCV replication inhibitor project, Huh7 cells, luciferase reporter (AID 1109).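 Further: huh7 hepatoma cells harbouring a luciferase neomycin HCV replicon reporter; luciferase luminescence as measure of HCV replicon replication; test concentration not given here.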 The conditions noted are these: 48 h, higher = more signal. On the technique in general: A replicon is a self-replicating genome or part of one, used to study replication in cells.
Assay [3] concerns the target Left-right determination factor 2 (Homo sapiens) (UniProt O00292). Briefly: LEFTY2 binders on small-molecule microarrays, primary screen, biochemical, small-molecule microarray, 635 nm fluorescence scan (AID 1110). The conditions noted are these: LEFTY2 binding, higher = more signal.
Assay [4] concerns the target Calmodulin-1 (Homo sapiens) (UniProt P0DP23). Briefly: CALM1 binders on microarrays, EGTA buffer, profiling panel, biochemical, small-molecule microarray, Cy5-labelled CALM1 (AID 1111).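 Further: labelled calmodulin applied in Tris saline Tween buffer holding calcium plus EGTA and DTT.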 The following applies: Cy5-CALM1 binding fluorescence, higher = more signal.
The target is the same in assay [5]. As to the kind of experiment: calcium-bound CALM1 binders on microarrays, profiling panel, artefact control for SMM control-protein annotation, biochemical, small-molecule microarray, Cy5-labelled CALM1, plus calcium (AID 1112).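 Further: score merges spot fluorescence with signal to noise from triplicate slides.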 The conditions noted are these: Cy5-CALM1 binding fluorescence, higher = more signal.
Assay [6] is described as follows: small-molecule microarray binders of probe aWnt5a, primary screen, biochemical, biotinylated probe, 635/667 nm fluorescence (AID 1113).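 Further: score merges 667 nm fluorescence intensity with signal-to-noise per printed feature.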 The conditions noted are these: higher = more signal.
Assay [7] is described as follows: small-molecule microarray binders of probe aShh, primary screen, biochemical, biotinylated probe, 635/667 nm fluorescence (AID 1114).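 Further: probe is biotin-labelled aShh protein from a stem cell growth factor screen; measures binding of labelled protein to compounds printed on the slide; score merges feature fluorescence at 667 nm with signal-to-noise.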 The following applies: higher = more signal.
Assay [8] is described as follows: small-molecule microarray binders of probe aNog, primary screen, biochemical, biotinylated probe, 635/667 nm fluorescence (AID 1115).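 Further: probe is biotinylated aNog protein used at 0.15 µg/mL for 1 h at 4 C; z-score combines 667 nm fluorescence of each spot with its signal to noise.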 The conditions noted are these: higher = more signal.
The target of assay [9] is Torsin-1A-interacting protein 1 (Homo sapiens) (UniProt Q5JTV8). As to the kind of experiment: LAP1 binders from COS7 cell lysate, primary screen, small-molecule microarray, 635/667 nm fluorescence (AID 1116). The conditions noted are these: COS7-hLAP1 lysate binding, 635 nm fluorescence, higher = more signal.
Torsin-1A-interacting protein 1 (Homo sapiens), sequence (Q5JTV8 whole entry, looked up): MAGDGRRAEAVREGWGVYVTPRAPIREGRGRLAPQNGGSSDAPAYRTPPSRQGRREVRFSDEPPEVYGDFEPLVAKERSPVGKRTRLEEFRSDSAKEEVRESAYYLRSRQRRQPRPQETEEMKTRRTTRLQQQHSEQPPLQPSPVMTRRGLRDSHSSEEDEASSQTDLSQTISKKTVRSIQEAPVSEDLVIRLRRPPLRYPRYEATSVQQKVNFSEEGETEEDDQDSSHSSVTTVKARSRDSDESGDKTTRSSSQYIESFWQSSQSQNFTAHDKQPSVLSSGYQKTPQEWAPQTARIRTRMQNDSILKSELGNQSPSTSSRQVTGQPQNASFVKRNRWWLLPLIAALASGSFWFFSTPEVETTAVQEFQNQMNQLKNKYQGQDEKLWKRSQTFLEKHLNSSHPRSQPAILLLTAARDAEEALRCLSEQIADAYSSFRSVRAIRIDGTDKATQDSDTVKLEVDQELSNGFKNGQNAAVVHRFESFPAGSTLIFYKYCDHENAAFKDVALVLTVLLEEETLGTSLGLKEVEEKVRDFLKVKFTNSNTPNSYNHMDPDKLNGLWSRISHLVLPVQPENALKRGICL
Assay [10] addresses Alpha-bungarotoxin (Bungarus multicinctus) (UniProt P60615). As to the kind of experiment: alpha-bungarotoxin binders on microarray, profiling panel, artefact control for SMM control protein annotation, biochemical, small-molecule microarray, Alexa647 label, 635/667 nm fluorescence (AID 1117). The conditions noted are these: alpha-BTX-A647 binding fluorescence, higher = more signal.

Alpha-bungarotoxin (Bungarus multicinctus), sequence (P60615 whole entry, looked up): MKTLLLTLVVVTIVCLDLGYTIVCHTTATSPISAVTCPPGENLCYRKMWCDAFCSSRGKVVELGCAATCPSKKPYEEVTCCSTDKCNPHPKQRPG
Left-right determination factor 2 (Homo sapiens), sequence (O00292 whole entry, looked up): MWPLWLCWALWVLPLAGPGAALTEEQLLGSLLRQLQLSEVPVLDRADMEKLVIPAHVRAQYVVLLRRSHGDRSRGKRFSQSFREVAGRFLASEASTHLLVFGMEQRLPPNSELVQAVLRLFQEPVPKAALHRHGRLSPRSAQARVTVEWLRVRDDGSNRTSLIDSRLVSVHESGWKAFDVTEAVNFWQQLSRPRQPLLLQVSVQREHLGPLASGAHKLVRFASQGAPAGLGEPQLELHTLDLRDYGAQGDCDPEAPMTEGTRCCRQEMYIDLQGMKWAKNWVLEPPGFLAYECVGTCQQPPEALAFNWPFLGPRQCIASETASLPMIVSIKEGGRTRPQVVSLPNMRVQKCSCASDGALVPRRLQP

With `CCc1cc2c(nc1CC)CCN(CCC(C)=NOC[C@@H](O)COCc1ccco1)C2`, the composite z-score is -1.51 in assay [1]; 1.48 in assay [3]; -0.729 in assay [4]; -1.77 in [5]; 0.0663 in assay [6]; 0.547 in assay [7]. The composite z-score in [8] was -0.0965; in assay [9], 1.11; in [10], 0.64. For the same compound, the z-score in assay [2] was -1.59.
In the case of `CC(=O)OC[C@H]1O[C@H](C#CCCCc2ccccc2)C=C[C@@H]1OC(C)=O`, the composite z-score in [1] was 0.108; in [3], 0.615; in assay [4], -0.826; in assay [5], -0.794; in assay [6] it was -0.118; in assay [7] it was -0.0474. In addition, the composite z-score in assay [8] was -0.493; in assay [9], 0.298; in assay [10], 0.155. The z-score in [2] is -2.99.
Consider `CC(C)=NOCc1ccc(-c2cc(-c3ccccc3)no2)cc1`, for which the composite z-score is -0.0501 in assay [1]; 0.384 in [3]; -0.555 in [4]; -0.498 in [5]; -0.0701 in [6]; -0.214 in assay [7]. Moreover, the composite z-score in assay [8] was -0.139; in [9] it was 0.0444; in assay [10], -0.0299. For the same compound, the z-score in assay [2] was -0.115.
Regarding `CCCC=C(CCC)[C@@H](NC(=O)c1ccc(-c2ccccc2)cc1)c1ccc(C(=O)OC)cc1`, the composite z-score in [1] was 1.38; in assay [3], -0.394; in [4], 1.84; in [5], 1.31; in assay [6] it was 0.194; in assay [7] it was 0.0195. Further, the composite z-score in [8] worked out at 1.25; in assay [9], 0.421; in assay [10], 0.93. The z-score in assay [2] is -0.552.
With `O=C1NC(=O)C2C1C=CC(C(O)Cc1ccccc1)N2Nc1ccccn1` (stereo not given), the composite z-score in assay [1] is 0.555; in assay [3], 0.185; in assay [4] it was 0.0084; in assay [5], -0.541; in assay [6] it was 0.0328; in assay [7], -0.0793. The figures for the composite z-score in [8], in assay [9] and in assay [10] were 0.342, 0.818 and 1.34, respectively. The same compound showed a z-score in [2] of -0.377.
Consider `CCCNC(=O)OC[C@H]1O[C@H](CCON=C2[C@H]3CCn4c(=O)n(-c5ccccc5)c(=O)n4[C@H]3[C@H](O)[C@@H]3O[C@H]23)C=C[C@@H]1Oc1ccc(OC)cc1`, for which the composite z-score is 0.252 in [1]; 0.292 in assay [3]; -1.01 in [4]; -0.661 in assay [5]; -0.0944 in assay [6]; 0.0062 in assay [7]. Moreover, the composite z-score in [8] is -0.124; in assay [9] it was -0.0551; in [10] it was 0.134. Moreover, in [2], the z-score is -4.4.
As to `CN(C)CCCNC(=O)[C@@H]1c2ccccc2C(=O)N(Cc2cc(F)cc(C(F)(F)F)c2)[C@H]1c1ccc(CO)cc1`, the composite z-score in assay [1] is 0.7; in [3], 0.643; in [4] it was 0.509; in assay [5], 0.0028; in assay [6], -0.103; in assay [7] it was -0.0904. The composite z-score in assay [8] is 1.39; in [9], 0.886; in [10], -0.0234. In assay [2], this compound yielded a z-score of -0.734.
For `COc1ccc(OC[C@H]2Cc3c(-c4ccccc4)nc4c(c3CO2)CN(CCOc2ccccc2)CC4)cc1`, the composite z-score is 1.22 in assay [1]; 0.722 in [3]; 0.59 in assay [4]; -0.243 in assay [5]; -0.0399 in assay [6]; 0.0815 in assay [7]. For the same compound, the composite z-score stood at 0.0637 in assay [8], 0.423 in assay [9] and 1.13 in assay [10]. The compound further gave a z-score in [2] of -1.77.
As to `N#Cc1ccc(NN2C(C(O)c3cccc4ccccc34)C=CC3C(=O)N(c4ccccc4)C(=O)C32)cc1` (stereo not given), the composite z-score in assay [1] was 1.48; in assay [3] it was 0.221; in assay [4], 1.74; in assay [5], 0.164; in assay [6] it was 0.139; in assay [7] it was 0.23. Further, the composite z-score is 0.837 in assay [8], 0.365 in assay [9] and 1.09 in assay [10]. The z-score in assay [2] worked out at 0.148.
In the case of `CCN(CC)c1ccc(N2CC=CC34O[C@@H]5/C=C\CCC(C)OC(=O)C5[C@H]3C(=O)N(CCCO)[C@@H]4C2=O)cc1` (stereo not given in full), the composite z-score is -0.0672 in assay [1]; -0.434 in assay [3]; -0.671 in [4]; -0.431 in assay [5]; -0.128 in assay [6]; 0.0469 in assay [7]. The composite z-score in assay [8] is -0.216; in assay [9] it was 0.581; in assay [10], -0.625. This compound also returned a z-score in assay [2] of -0.527.
Consider `CO[C@H]1COC(=O)[C@@H]2CCCN2C(=O)CC=C[C@@H](C)[C@H](OC)COC(=O)CC=C[C@@H]1C`, for which the composite z-score in [1] is 0.589; in [3], 1.47; in assay [4] it was -2.29; in [5] it was -2.06; in [6], -0.117; in assay [7], -0.0904. Also, the composite z-score in assay [8] was -0.156; in [9] it was -0.298; in assay [10], -0.394. In assay [2], this compound came in with a z-score of 1.34.
As to `Cc1cc2c(nc1C)CCCN2CC(C)ON=C1[C@H]2CCn3c(=O)n(-c4ccccc4)c(=O)n3[C@H]2[C@H](O)[C@@H]2O[C@H]12` (stereo not given in full), the composite z-score in assay [1] is 0.862; in assay [3], 0.377; in assay [4], -0.135; in assay [5] it was -0.458; in assay [6], -0.0077; in assay [7], 0.767. Besides, the results for the composite z-score in assay [8], in [9] and in assay [10] were 0.066, 0.184 and 0.515, respectively. In assay [2], the z-score is -3.29.
For the compound `COCCOC(=O)N1C(=O)[C@@]2(c3cc(C#CC4(O)CCCCCC4)ccc31)[C@H](C(=O)N1CCN(c3ncccn3)CC1)[C@H]1C(=O)O[C@H](c3ccccc3)[C@H](c3ccccc3)N1[C@@H]2c1ccc(OCCO)cc1`, the composite z-score in assay [1] was 1.01; in assay [3] it was 0.519; in assay [4], 0.942; in assay [5], 0.0751; in assay [6], 0.0136; in [7], 0.637. Further, the composite z-score was determined as 0.42 in [8], 0.889 in assay [9] and 1.33 in [10]. The compound further showed a z-score in [2] of -1.38.
On to `C=CCN1C(=O)[C@]2(O[C@H](CCn3cc(CCO)nn3)[C@@H]([Si](C)(C)c3ccc(OC)cc3)[C@@H]2C)c2cc(N3CCOC3=O)ccc21`, for which the composite z-score was 1.07 in assay [1]; -0.264 in [3]; 0.504 in assay [4]; -0.463 in assay [5]; -0.0403 in [6]; -0.0356 in assay [7]. Further, the composite z-score in assay [8] was -0.0841; in [9], 1.52; in [10] it was 0.465. In assay [2], this compound registered a z-score of -3.46.
Take `COC(=O)[C@@]1(Cc2ccc(OC)cc2)[C@H]2c3cc(C(=O)N4CCCC4)n(Cc4cc(F)c(F)c(F)c4)c3C[C@H]2CN1C(=O)c1ccccc1`: the composite z-score in assay [1] turned out to be 1.37; in [3], 0.342; in assay [4], 2.69; in assay [5] it was 1.59; in assay [6] it was 1.11; in [7], 2.22. The composite z-score in assay [8] came out at 1.07; in [9], 1.52; in [10], 2.06. In [2], the z-score turned out to be 0.323.
Regarding `CS(=O)(=O)CCOC(=O)C1=CC(CCCO)=CC(c2cccs2)N(Cc2cccc(OC(F)(F)F)c2)C=C1C(=O)OCCS(C)(=O)=O` (stereo not given), the composite z-score in [1] was 0.729; in assay [3], -0.224; in assay [4], 2.31; in assay [5], 1.36; in assay [6], 0.055; in assay [7] it was 0.261. Also, the results for the composite z-score in [8], in [9] and in assay [10] were -0.0554, 1.88 and 1.6, respectively. This compound also yielded a z-score in assay [2] of -2.77.
On to `O=C1[C@H]2[C@H]3[C@H](O)[C@H](O)CC(=NOCc4ccccc4)[C@H]3CC[C@H]2C(=O)N1c1cccc(Oc2ccccc2)c1`, for which the composite z-score in [1] is 0.934; in assay [3], 0.389; in assay [4] it was 0.364; in assay [5] it was -0.177; in assay [6], 0.0145; in assay [7], -0.16. For the same compound, the composite z-score is -0.305 in assay [8], 0.683 in [9] and 0.684 in assay [10]. This compound also showed a z-score in assay [2] of 0.162.
With `CCOC(=O)NN=C1C[C@@H](O)[C@@H](O)[C@@H]2[C@@H]3C(=O)N(C[C@@H]4CCCO4)C(=O)[C@@H]3CC[C@@H]12`, the composite z-score in assay [1] is 0.396; in [3] it was 0.238; in assay [4], -0.375; in assay [5] it was -0.32; in assay [6], -0.0721; in assay [7], -0.273. The composite z-score was -0.0428 in assay [8], 0.584 in assay [9] and -0.189 in assay [10]. Besides, the z-score in [2] was found to be 0.353.
